# Results from PubChem BioAssay AID651919 (Sanford-Burnham Center for Chemical Genomics, 2012).
# Several values for one entry are separate records, joined by “and”; a condition that tells them apart may be missing. Equal values may be shown once.
# Target: C-X-C chemokine receptor type 6 (Homo sapiens) (UniProt O00574)
# Assay: CXCR6 and CXCR5 receptor antagonist panel, profiling panel, selectivity assay for CXCR6 antagonist project, cell-based, CHO-K1 PathHunter beta-arrestin, luminescence, set 4 (AID 651919)
# Settings: run 1, at 79 µM (top of the series)
# Chain of C-X-C chemokine receptor type 6 (Homo sapiens) (O00574 whole entry, looked up): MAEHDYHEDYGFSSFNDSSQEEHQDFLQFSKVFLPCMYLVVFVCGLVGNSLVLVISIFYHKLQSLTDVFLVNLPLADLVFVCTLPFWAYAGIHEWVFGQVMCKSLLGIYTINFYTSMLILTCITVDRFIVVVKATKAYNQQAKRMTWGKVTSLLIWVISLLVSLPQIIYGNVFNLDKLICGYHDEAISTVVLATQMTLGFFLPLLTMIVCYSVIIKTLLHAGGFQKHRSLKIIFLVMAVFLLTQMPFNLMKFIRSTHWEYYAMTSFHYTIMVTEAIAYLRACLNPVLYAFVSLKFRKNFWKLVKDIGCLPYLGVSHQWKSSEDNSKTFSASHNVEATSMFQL
compound,measurement,value
COc1cc(OC)cc(C(=O)NC2CC3CCCC(C2)N3CC(=O)Nc2ccc(C)cc2)c1 (centres undefined),inhibition,10.9%
COc1cc(C(=O)NC2CC3CCCC(C2)N3CC(=O)Nc2ccccc2Cl)cc(OC)c1OC (centres undefined),inhibition,99.8% and 101%
COc1cccc(C(=O)NC2CC3CCCC(C2)N3CC(=O)Nc2ccc(F)cc2)c1 (centres undefined),inhibition,-1.02%
COc1cc(C(=O)NC2CC3CCCC(C2)N3CC(=O)Nc2ccc(F)cc2)cc(OC)c1OC (centres undefined),inhibition,84.8%
COc1cccc(C(=O)NC2CC3CCCC(C2)N3CC(=O)Nc2ccc(Cl)cc2)c1 (centres undefined),inhibition,1.72%
COc1ccc(NC(=O)CN2C3CCCC2CC(NC(=O)c2ccc(OC)cc2)C3)cc1 (centres undefined),inhibition,-3.32%
COc1cc(C(=O)NC2CC3CCCC(C2)N3CC(=O)Nc2ccc(C)cc2)cc(OC)c1OC (centres undefined),inhibition,79%
COc1ccc(C(=O)NC2CC3CCCC(C2)N3CC(=O)Nc2ccc(C)cc2)cc1OC (centres undefined),inhibition,23.5%
COc1ccc(NC(=O)CN2C3CCCC2CC(NC(=O)c2cc(OC)c(OC)c(OC)c2)C3)cc1 (centres undefined),inhibition,66.4%
COc1ccc(NC(=O)CN2C3CCCC2CC(NC(=O)c2ccc4c(c2)OCO4)C3)cc1 (centres undefined),inhibition,-0.217%
COc1ccc(C(=O)NC2CC3CCCC(C2)N3CC(=O)Nc2ccc(Cl)cc2)cc1 (centres undefined),inhibition,-4.29%
COc1ccc(NC(=O)CN2C3CCCC2CC(NC(=O)c2ccc(OC)c(OC)c2)C3)cc1 (centres undefined),inhibition,12.2%
Cc1ccc(NC(=O)CN2C3CCCC2CC(NC(=O)c2ccc4c(c2)OCO4)C3)cc1 (centres undefined),inhibition,11.9%
COc1cc(OC)cc(C(=O)NC2CC3CCCC(C2)N3CC(=O)Nc2ccc(F)cc2)c1 (centres undefined),inhibition,7.92%
COc1ccc(C(=O)NC2CC3CCCC(C2)N3CC(=O)Nc2ccc(F)cc2)cc1OC (centres undefined),inhibition,15%
COc1cc(C(=O)NC2CC3CCCC(C2)N3CC(=O)Nc2ccc(Cl)cc2)cc(OC)c1OC (centres undefined),inhibition,88.2%
COc1ccc(NC(=O)CN2C3CCCC2CC(NC(=O)c2cc(OC)cc(OC)c2)C3)cc1 (centres undefined),inhibition,11.5%
COc1cc(C(=O)NC2CC3CCCC(C2)N3CC(=O)Nc2ccccc2)cc(OC)c1OC (centres undefined),inhibition,96.3% and 90.5%
COc1ccc(CN2C3CCCC2CC(NC(=O)c2cc(OC)c(OC)c(OC)c2)C3)cc1 (centres undefined),inhibition,57.9%
COc1ccc(NC(=O)CN2C3CCCC2CC(NC(=O)c2cccc(OC)c2)C3)cc1 (centres undefined),inhibition,0.669%
COc1cc(OC)cc(C(=O)NC2CC3CCCC(C2)N3CC(=O)Nc2ccc(Cl)cc2)c1 (centres undefined),inhibition,5.14%
O=C(CN1C2CCCC1CC(NC(=O)c1ccc3c(c1)OCO3)C2)Nc1ccccc1 (centres undefined),inhibition,12.3%
COc1ccccc1NC(=O)CN1C2CCCC1CC(NC(=O)c1cc(OC)c(OC)c(OC)c1)C2 (centres undefined),inhibition,97.4%
COc1ccc(C(=O)NC2CC3CCCC(C2)N3CC(=O)Nc2ccc(Cl)cc2)cc1OC (centres undefined),inhibition,9.09%
COc1cccc(C(=O)NC2CC3CCCC(C2)N3CC(=O)Nc2ccc(C)cc2)c1 (centres undefined),inhibition,16.6%
COc1ccc(C(=O)NC2CC3CCCC(C2)N3CC(=O)Nc2ccccc2)cc1OC (centres undefined),inhibition,33.7%
O=C(CN1C2CCCC1CC(NC(=O)c1ccccc1)C2)Nc1ccccc1 (centres undefined),inhibition,10.1%
COc1ccc(C(=O)NC2CC3CCCC(C2)N3CC(=O)Nc2ccc(C)cc2)cc1 (centres undefined),inhibition,13.2%
COc1cccc(C(=O)NC2CC3CCCC(C2)N3CC(=O)Nc2ccccc2)c1 (centres undefined),inhibition,16.6%
COc1ccc(C(=O)NC2CC3CCCC(C2)N3CC(=O)Nc2ccc(F)cc2)cc1 (centres undefined),inhibition,-4.57%
COc1cc(OC)cc(C(=O)NC2CC3CCCC(C2)N3CC(=O)Nc2ccccc2)c1 (centres undefined),inhibition,12.4%
O=C(CN1C2CCCC1CC(NC(=O)c1ccc3c(c1)OCO3)C2)Nc1ccc(Cl)cc1 (centres undefined),inhibition,3.65%
O=C(CN1C2CCCC1CC(NC(=O)c1ccc3c(c1)OCO3)C2)Nc1ccc(F)cc1 (centres undefined),inhibition,-0.62%
COc1ccc(C(=O)NC2CC3CCCC(C2)N3CC(=O)Nc2ccccc2)cc1 (centres undefined),inhibition,0.75%
